The whole screen tested about 53,000 sequences, of which about 3,700 (7%) were called active. This excerpt belongs to a sample that is enriched for actives. Unmarked numbers belong to inactive results.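 The calls were made as follows: active = gene knockdowns whose robust z-score for IL-1 alpha signal is at least 2 or at most -2, so actives lie on both sides; inactive = the rest.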

The values below come from PubChem BioAssay AID1508600 (Functional Genomics Laboratory (NCATS/FGL), 2020).

A short description of the assay: Components of the Cytosolic LPS Sensing Pathway: Gene Identification via Genome-wide siRNA Screen.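 Also: robust z of the log signal after scaling to non-targeting control siRNA wells of the plate.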 The settings on record: RAW264.7 macrophages, IL-1a HTRF, actives lie on both sides, screened at 100 nM (by protocol), cells primed 5 h with Pam3CSK4 first. In outline: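 RAW264.7 mouse macrophages reverse-transfected with single siRNAs (100 nM final) for 48h, primed with Pam3CSK4 for 5 hours, then transfected with LipidA for 24 hour. Supernatant IL-1a read by HTRF; values normalized to negative-control median, log-transformed robust z-scores.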
(Time-resolved FRET reads energy transfer from a long-lived donor to a nearby acceptor.)
For the sequence “GGGACACUACCCUGAUGAUTT against Vmn1r205”, the z-score was -2.05 (active).

Consider GCACAGAGUCUAGUGUUUATT against Ube2j2, for which the z-score is 0.325.

For GAAGUCCUGGGACUUUAUGTT against Nudt14, the z-score is 0.208.

Regarding GGAUGUCUAACCCAAAUAGTT against Ly6e, the z-score is 2.74 (active).

With GGAAGAUUCCGACUUUAUUTT against Irs4, the z-score is 0.69.

On to CCUGGCUAUUGGUGAGUGATT against Slc30a3, for which the z-score was 1.9.

For the sequence CCAUAUUUUACCCAAAAGCTT against Prune1, the z-score is -1.04.

Turning to GGACGUGACAGACAUUAUUTT against Htr5b, the z-score is -2.81 (active).

With CGAGAGGUUUGUCCAUAGATT against Tac4, the z-score was -0.86.

GGAGUUUCAAGAAAAAAGGTT against Map3k21: the z-score is 1.08.

In the case of GCUAGUGCGCAUGUUUCUCTT against Rasgrp2, the z-score is 0.621.

Consider GCUGGGAUGGUAUCGUUUCTT against Ripk2, for which the z-score was 0.559.

GGUGGAUUUUGAAACUAUUTT against Pcdhb17: the z-score is 1.11.

In the case of GGCACAGUUCUGGAAGAUGTT against Qtrt1, the z-score was -1.02.

GGACAAAGUUGUUCCUUCUTT against Zfp13: the z-score is -2.62 (active).

Consider CCAGCUAGUGAUGUCAAAATT against Bri3bp, for which the z-score was -0.0406.

Regarding AUCGUGUUUGCUGUAUUUGTT against Olfr1258, the z-score is 0.33.

On to GGUGAAGAGUUCAAACAUCTT against Atp9a, for which the z-score was 1.29.

For the sequence CGGUCCCAAACGGUCAAGUTT against Tafa2, the z-score was 1.69.

On to GGUGUGUUCCCAACUGGUGTT against Olfr1124, for which the z-score was 2.04 (active).

As for GGCACCCUCAAGAAAGCGUTT against Nol6, the z-score is -1.34.

For the sequence GCCGCUUAAGAGGGAUUAUTT against Mrpl15, the z-score was -0.394.

With GGCCAGCAAAACAAAUGACTT against Slc34a2, the z-score was -1.01.

For the sequence GGAAGAGUGACUUGUGCAATT against Slc28a2, the z-score was 0.0125.

On to UUUCGAGCUGAUCCAUGAGTT against Tbata, for which the z-score was 1.19.

GGGCCACAGCUUAAUACUGTT against Ptov1: the z-score was 3.28 (active).

On to “GGAAAAGCAGACAUGUGAUTT against Dedd”, for which the z-score is -0.875.

For GCUUCUGGUUUUCGGCUAUTT against Sfswap, the z-score is 0.427.

Regarding GCUAUUGAGAAACCACUUATT against Rasef, the z-score is -0.276.

For the sequence “GGUGUUUUCCAACAUCCUCTT against Ccrl2”, the z-score was 3.06 (active).

With GGCCAGUAGAUCCUUCUAATT against Fgf16, the z-score was 0.406.

On to CCAUGGUACUAAUGUAAAUTT against Eef1e1, for which the z-score was 0.797.

In the case of GGUACUAAAUAAAAGACCGTT against Dsc2, the z-score was 1.15.

Regarding GGCUUAAUUACACAUGUUCTT against Il6, the z-score was -1.09.

Turning to GGUGUGUUUUAUGUGUCCCTT against Ctif, the z-score is 2.62 (active).

As for GGAAGGACCAAAGCUUUCUTT against Olfr1123, the z-score was 0.982.

As to “GGUAGCACUUACGUGAAAUTT against Mbd2”, the z-score was -0.655.

Regarding GCACUCAGAACAACUAAAATT against Dglucy, the z-score was 0.641.

GGCAACAUGCGGACAACAUTT against Trim14: the z-score is -0.42.

With GGCAAAGUGAGUAAGACAGTT against Habp2, the z-score was 0.0806.

Consider GGCUUUGUAGAAAAUUCAUTT against Polr2a, for which the z-score was -2.15 (active).

With CGGCUUUGAAGUGGUGUAUTT against Smad9, the z-score is 1.66.

As for GGAAAUAGUUGGUUUUGAATT against Slfn1, the z-score is -1.95.

For the sequence GGAUAAUGCUCCAUCAUAGTT against Nab1, the z-score is -0.419.

Turning to GGGCUGGUCAUUUACUAAGTT against Cdh22, the z-score is 1.32.

For the sequence GGGAACAGGAGAAAACGGATT against Bnipl, the z-score is 1.2.

As for GGUUUCCAGUUAUCUUAAUTT against Glipr1l2, the z-score was 1.46.

Turning to CGCGUACGACUUCUACAAATT against Hmgcs2, the z-score is 0.775.

Turning to GGCUGUCUUGUCCAAAUGUTT against Olfr1357, the z-score is -2.9 (active).

Consider GGUUAAAUCCCUGAUGUAUTT against Ptdss1, for which the z-score was -0.613.

Turning to CCGAAGCCUUGAAAGCAGUTT against Shq1, the z-score was 0.302.

For GCAGGUUCAUACGAUCCAGTT against Plekha3, the z-score was -0.7.

On to GGCUGUGGAUCUUCUCUGUTT against Cnksr3, for which the z-score was -1.05.

GGCUAUUUAUAAGUCCAGUTT against Uso1: the z-score is -0.307.

Take GGACGUGACCAUGAUGUCUTT against Oacyl: the z-score is -3.46 (active).

In the case of GGAGGUGAAAGGCAAAACUTT against Poldip2, the z-score was -0.122.

Take GGACACCUGAUUUUCUUCUTT against Slc41a3: the z-score was -0.364.

For GGCUCUUCCAACAGUUCUUTT against Grk1, the z-score was 2.07 (active).

For the sequence GGAGGUUGAGGCUUCUAAGTT against Pacsin3, the z-score was 1.2.

On to GGAACAACCACGGAACCCATT against Il1r2, for which the z-score is 0.335.

Turning to UGCCACUGCCAAAAAAUAATT against Tex18, the z-score is -0.838.

GCAAAAUAGCCCAGUAUAATT against Pax6: the z-score was -5.02 (active).

With GGCACUGAGGUUGUUCAGGTT against Eif3h, the z-score is 0.806.

Consider GGUAUGACUUGCUCUUUAUTT against Rnpep, for which the z-score was -0.881.

On to GCACCUCUCUACAUUACUGTT against Igflr1, for which the z-score is -0.0949.

As for GGAAAUAAAACAGAUUUGGTT against Atpaf1, the z-score was 0.576.

Take GGGUCAGAUGGUACCAAGATT against Adamts18: the z-score is 0.0174.

Consider CCAGACACGCAUUGCGAAATT against H2-M2, for which the z-score is 0.357.

In the case of GGACCACAGAAGUUCUCAUTT against Pira2, the z-score is -2.88 (active).

For GCUCAAGUUAAUCUGUUGUTT against Ywhae, the z-score is 0.962.

For the sequence CCUGAUACUAACAAGGAAATT against Afmid, the z-score is -0.625.

As to CCACAGCCAAAUGCACAAGTT against Platr26, the z-score is 0.31.

For GGAGAGCAUUCCCAUUGCUTT against Ddx6, the z-score was -2 (active).

As for GGAGAGUCCACUAAUACUGTT against Dmrt3, the z-score was 0.217.

Turning to GGGCAACAAGGAGUACUCATT against Prss45, the z-score was -1.88.

Turning to GGCCUGAAGCAGCUUAUCUTT against Chad, the z-score is -1.56.

Turning to GCCUUUGUACAAUGACUAUTT against Prpf38a, the z-score was -0.127.

As for GGAGAGGAUGCAUGUAAAATT against Fbxl22, the z-score is -1.19.

GCUGCCACUGGACACAUAATT against 4930591A17Rik: the z-score was -0.0198.

With GGUCAUCCUCAAGUCUCCUTT against Stmn3, the z-score was -2.28 (active).

For the sequence CCUAGUCCCUCUGUCUCUUTT against Kctd13, the z-score is -1.79.

Turning to GGUUGGUCAGAUGAAGGGUTT against Adgrf3, the z-score is -0.638.

Consider CCAAACGGAAGUAUCUUAUTT against Tmem128, for which the z-score was 0.246.

As to GGUGGGUCAAUGAUCCAGGTT against Fabp9, the z-score is -2.11 (active).

On to CCUUUGAUCAAUUCUGAGUTT against Glb1, for which the z-score is -0.554.

As for GCCGUCAUCAUGGAAGGUUTT against Bace1, the z-score was 0.0589.

Consider “GUGGCUGACAAGUUUAUCATT against Cyp2c66”, for which the z-score was -0.132.

Regarding CCUGCUUCUCUACAACCAUTT against Olfr1209, the z-score was -0.817.

Take GGAGCUGUUGAAAGAAUAUTT against Relt: the z-score was 2.63 (active).

Turning to GGAGUGCAGUACAAAGGACTT against Ahsa1, the z-score is 0.872.

Turning to GGAAAAUCUUAGGAAGAUGTT against Elf4, the z-score was -0.39.

For the sequence CCAAUGAGUUAAUCACCUUTT against Olfr1135, the z-score is 0.587.

Turning to GGCCAAUUCCAGUGAGAUGTT against Lgsn, the z-score is -0.0795.

As to GGCAUACCUGGAGAAGUGUTT against Prr5l, the z-score is -2.31 (active).

GGUGUAUGCGUCACUAGAATT against Rxra: the z-score is 0.0162.

On to GGAAAUCACGACCAUGGCGTT against Gtf2b, for which the z-score is 0.0198.

For the sequence GGCCUUCCGCAUUUUAUCATT against Zfp729a, the z-score was 2.43 (active).

Take GGAUCUUUCUUUUCUCUCUTT against Rab6b: the z-score is 0.32.

As for GGAUUCUGAACCUUACAGATT against Hoxd9, the z-score was 1.61.

As to GGACAUUUCACAAGUCAAATT against Eloc, the z-score is 1.81.

For GGACUCUGGACCUUAUGCUTT against Tmem202, the z-score was -0.921.

As to GGAUCAAUGGUGUCUUUGUTT against Pdzk1, the z-score is -2.2 (active).

For GGACCUCAGCGAAGACAAUTT against Cd300e, the z-score is 0.114.

As to GGCCACAGGAAGUCAGUUATT against Gsk3b, the z-score was -1.23.

Take CCAUAAGCGAAAUGCCUUCTT against Areg: the z-score is 0.201.

Turning to GGAAUCAGCAAUGGACCCUTT against Parn, the z-score is -0.818.

Turning to GCGAUAUGCAGAGAAGCGGTT against Prpf8, the z-score was -1.63.
